SARS PLpro yeast = qHTS of Yeast-based Assay for SARS-CoV PLP; S. cerevisiae expressing SARS-CoV PLpro, growth rescue; Potency, µM (titrated, usually from 32.9 µM), for inactives: top-dose activity, positive = growth rescue, actives largely listed as activators; 330,000 compounds, 0.19% hits; AID 485353, 2010; calls by dose curve; also: 0% is about no effect; nearly all actives have a fitted effect of over 55% in size
AmpC detergent = qHTS Inhibitors of AmpC Beta-Lactamase (assay with detergent). P00811. AmpC hydrolysis of nitrocefin, absorbance 480 nm, 0.01% Triton. Potency, µM (top dose mostly 114 µM), without a hit: at the top dose activity change, negative = inhibition, usual class: inhibitors. 370,000 compounds, 0.041% hits. AID 485294, 2010;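 also: 0% = no-compound wells and -100% = no-enzyme wells; nearly all actives have a fitted effect of over 25% in size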
Target sequence (P00811 whole entry, looked up): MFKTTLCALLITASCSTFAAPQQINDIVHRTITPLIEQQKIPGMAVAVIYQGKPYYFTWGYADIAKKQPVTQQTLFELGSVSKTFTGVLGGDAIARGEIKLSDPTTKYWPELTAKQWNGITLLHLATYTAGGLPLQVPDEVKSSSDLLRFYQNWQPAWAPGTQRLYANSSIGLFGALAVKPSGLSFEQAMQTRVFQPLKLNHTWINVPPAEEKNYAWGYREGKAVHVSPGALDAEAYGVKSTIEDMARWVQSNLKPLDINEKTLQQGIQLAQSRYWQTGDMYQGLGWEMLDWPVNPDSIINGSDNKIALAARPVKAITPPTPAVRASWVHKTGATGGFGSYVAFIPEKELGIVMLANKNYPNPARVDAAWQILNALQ
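20 mM phosphate pH 7.0 + 0.01% (detergent screen) or 0.0001% Triton X-100; 5.3 nM AmpC reagent; cpd preinc 15 min RT; nitrocefin (800 uM stock) to start; A480 q20 s × 4 min; Activity was normalised to no-enzyme and no-compound control wells.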
Pf growth 48h = Primary qHTS for delayed death inhibitors of the malarial parasite plastid, 48 hour incubation; P. falciparum luciferase growth in erythrocytes, 48 h; Potency, µM (highest dose often 28.7 µM), for the others: at the top dose activity change, negative = inhibition, most hits filed as inhibitors; 310,000 compounds, 5.9% hits; also: % is scaled to controls: 0 for no effect and ±100 for the full control effect
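A one-generation exposure of luciferase-tagged malaria parasites in RPMI 1640/Albumax erythrocyte culture, 37 C and 5% CO2. Inhibition is inferred from decreased luminescence after adding detection reagent.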
Pf growth 96h = Primary qHTS for delayed death inhibitors of the malarial parasite plastid, 96 hour incubation | Potency, µM (titrated, usually from 28.7 µM), for inactives: at the highest dose activity change, negative = inhibition, usual class: inhibitors | 320,000 compounds, 6.9% hits | P. falciparum luciferase reporter growth, 96 h; also: % is scaled to controls: 0 for no effect and ±100 for the full control effect
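P. falciparum expressing integrated firefly luciferase, in erythrocytes at 2% hematocrit, 0.05% parasitemia, incubated with compounds 96 h at 37 C, 5% CO2. Growth inhibition read as loss of luminescence; two-generation exposure targets delayed-death apicoplast inhibitors.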
AmpC inh no detg = qHTS Inhibitors of AmpC Beta-Lactamase (assay without detergent). P00811. AmpC nitrocefin hydrolysis, absorbance 480 nm, 0.0001% Triton. Potency, µM (series often up to 57.1 µM), for inactives: at the highest dose activity change, negative = inhibition, usual class: inhibitors. 330,000 compounds, 0.52% hits;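 also: plate controls were no compound for no effect and no enzyme for full effect; nearly all actives have a fitted effect of over 20% in size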
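20 mM phosphate pH 7.0 + 0.01% (detergent screen) or 0.0001% Triton X-100; 5.3 nM AmpC reagent; cpd preinc 15 min RT; nitrocefin (800 uM stock) to start; A480 q20 s × 4 min; Activity was normalised to no-enzyme and no-compound control wells.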
Sm TGR block = qHTS Assay for the Inhibitors of Schistosoma Mansoni Peroxiredoxins. 360,000 compounds, 3% hits. Potency, µM (top dose mostly 114 µM), inactives show top-dose activity change, negative = inhibition, hits mostly inhibitors. purified TGR, DTNB reduction, TNB absorbance 405 nm. Schistosoma mansoni thioredoxin glutathione reductase (TGR), Q962Y6. AID 485364, 2010; also: % is scaled to controls: 0 for no effect and ±100 for the full control effect; nearly all actives have a fitted effect of over 60% in size
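Kinetic colorimetric format: TGR-catalysed, NADPH-driven DTNB reduction monitored via TNB absorbance. Enzyme dispensed at 20 nM; compound exposure 15 min at room temperature before reaction start.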
Active calls of the source: *; ? = inconclusive; / = not tested or not shown; ! = repeats disagree; [ ] = another dose, or the depositor's remark. A selection: hits, their analogues and other compounds. The true share with any hit is near 12%. Unless noted, calls follow the shape of the dose curve; as a rule, active = well fitted curve in the direction sought with a large enough effect; inconclusive = small, poorly fitted or top-dose-only effect, or another doubt; inactive = no such curve, though single readings can be large; an effect the other way counts as inactive or inconclusive. Potency is read from the fitted curve at half-maximal effect.

SMILES	SARS PLpro yeast	AmpC detergent	Pf growth 48h	Pf growth 96h	AmpC inh no detg	Sm TGR block
O=C(NC(=S)Nc1ccc(S(=O)(=O)N2CCCC2)cc1)C1CC1	1%	-7%	?	0%	-29%	/
COCCn1c(C)cc(C(=O)CN2C(=O)NC3(CCCCCCC3)C2=O)c1C	25%	-18%	21%	/	37%	0%
O=c1c2ccccc2cnn1CCOc1cccc(Br)c1	-2%	5%	?	9.3µM*	3%	-12%
CCS(=O)(=O)c1ccc(O)c(NC(=O)COc2ccc(OC)cc2)c1	14%	?	24%	?	-25%	6%
COc1ccc(Cn2nnnc2CN(Cc2cc3cc(C)ccc3[nH]c2=O)C2CCCC2)cc1	12%	?	?	-16%	-33%	35µM*
CCN(CC)c1nc2ccccc2n(Cc2cccc(OC)c2)c1=O	-11%	10%	?	1.5µM*	-7%	8%
COc1cccc(CNC(=O)c2ccc(Cl)c(S(=O)(=O)N3CCOCC3)c2)c1	-6%	2%	8.3µM*	6.6µM*	-4%	13%
CC(=O)Nc1cc2c(cc1C(=O)c1ccc(C)cc1)OCCO2	/	0%	1%	-6%	/	7%
CN(C)c1ccc(/C=C2\C(=O)NC(=O)N(CCc3ccc(F)cc3)C2=O)cc1	0%	-11%	-4%	?	-45%	4µM*
CSCc1ccc(C(=O)N2CCCC(Nc3ccc(F)cc3)C2)o1 (stereo unspecified)	-9%	13%	?	1%	35%	-32%
COc1ccc2oc(=O)c(NC(=O)C3CCCCC3)cc2c1	6%	6%	72%	13µM*	-2%	-5%
COc1ccc(-c2cc3nc(C)cc(NCCO)n3n2)cc1	-2%	7%	-28%	4.7µM*	-6%	17%
Cc1nc(-c2ccc(C(=O)Nc3cccc(Br)c3)cc2)cs1	-2%	0%	63%	-9%	-38%	2%
COc1ccc(CCNC(=O)C2c3ccccc3C(=O)N2CCC(C)C)cc1OC (stereo unspecified)	1%	-1%	-12%	8.3µM*	13%	-1%
CCCC(=O)NCC(c1cccs1)S(=O)(=O)c1ccc(C)cc1 (stereo unspecified)	-9%	-10%	14%	?	-5%	-17%
COc1ccc(CNC(=O)[C@H](C)NC(=O)[C@@H]2Cc3ccccc3CN2)cc1	-1%	0%	-1%	20%	-7%	-9%
Cc1nc2ccccc2c(C)c1CC(=O)N(CC(C)C)c1c(N)n(Cc2ccccc2)c(=O)[nH]c1=O	4%	0%	?	12µM*	63%	-3%
Cc1csc2nc(=O)c3ccccc3n12	0%	6%	10%	7%	-15%	32%
Cc1ccc(-c2noc(CSc3nnc(Cc4ccccc4)n3-c3ccc(Cl)cc3)n2)cc1	-3%	-5%	/	9.3µM*	18%	4%
CCOC(=O)c1c(C)c(C(=O)Nc2ccccc2)c(C)n1CC	-2%	-4%	?	4.7µM*	-6%	4%
COc1ccc(/C=N/NC(=S)Nc2ccccc2)cc1COc1ccc(Br)cc1	-1%	?	?	3.7µM*	-41%	3%
CCOc1ccc(NC(=O)CSc2nc3c(oc4ccccc43)c(=O)n2-c2cc(C)cc(C)c2)cc1	/	-5%	/	/	/	9%
COC(=O)NC(=S)Nc1ccc(Oc2ccc(Cl)cc2Cl)c(Cl)c1	7%	1%	?	13µM*	-21%	-1%
CCc1ccc(NS(=O)(=O)c2[nH]ncc2C(=O)OC)cc1	/	14%	/	/	/	2%
Cc1c(C(=O)N(C)c2ccccc2Cl)cnn1-c1ccccc1	-1%	?	2%	-14%	13%	-1%
SMILES	SARS PLpro yeast	AmpC detergent	Pf growth 48h	Pf growth 96h	AmpC inh no detg	Sm TGR block
O=C(CCCNC(=O)c1ccc(Cl)cc1)Nc1ncccc1O	3%	5%	?	8.3µM*	1%	1%
O=C(NCCCN1CCOCC1)c1ccc(/C=C2\Oc3ccccc3N(Cc3ccccc3F)C2=O)cc1	-2%	?	-30%	8.3µM*	-12%	-10%
O=C(/C=C/c1ccccc1)Nc1nc2n(n1)C(c1ccc(F)cc1)C=C(c1ccccc1)N2 (stereo unspecified)	/	1%	/	/	/	-12%
Cc1nn2c(=O)cc(COC(=O)C(c3ccccc3)c3ccccc3)nc2s1	/	4%	/	/	/	-5%
ClC(Cl)(Cl)c1nc2ccccc2n2nncc12	-2%	4%	0.33µM*	?	0%	2%
O=C(N/N=C/c1c[nH]c2ccccc12)c1ccccc1Cl	-2%	-1%	30%	44%	-25%	4%
Cc1c([C@@H]2C[C@H]3CN(Cc4cccc(Cl)c4)C(=O)[C@]34CCCN24)cnn1C	0%	1%	?	?	160%	-4%
CN1C[C@@H](NS(=O)(=O)N(C)C)C[C@@H]2c3cccc4c3c(cn4C)C[C@H]21	/	/	-46%	13µM*	/	/
C=Cn1cc[n+](CC(=O)c2ccc(Cl)cc2)c1	-5%	0%	?	?	-18%	-2%
CCOC(=O)c1c(NC(C)=O)c2c3c(sc2n1Cc1nc(-c2ccc(Cl)cc2)oc1C)CCCC3	/	-5%	/	/	/	3%
NCCCn1c(C(=O)c2ccc(Cl)cc2)c2ccc(C(F)(F)F)cc2[n+]1[O-]	0%	-13%	9.3µM*	?	56%	-32%
Cc1ccc(NC(=O)CC(C)S(=O)(=O)c2ccc3c(c2)NC(=O)CO3)c(Cl)c1 (stereo unspecified)	-3%	-1%	-4%	42%	-32%	-2%
COc1ccc(-c2ccc(CCC(=O)O)n2NC(=O)c2cccs2)cc1	21%	5%	16%	14%	-5%	-23%
COc1ccc2nc(SCC(O)c3cccc(Br)c3)[nH]c2c1 (stereo unspecified)	/	-4%	/	/	/	-5%
COC(=O)C1=C(C)N(c2cc(C)cc(C)c2)/C(=C/c2ccco2)C1=O	-3%	1%	8.3µM*	5%	94%	?
CCCc1noc2c1/C(=N\O)CC(CC(C)SCC)C2 (stereo unspecified)	-14%	-10%	?	0%	-21%	-1%
COc1ccc(NC(=O)/C(C#N)=C\c2ccc(N3CCOCC3)o2)cc1	-1%	6%	-11%	3%	0%	45µM*
CCc1noc(C)c1C(=O)OCC(=O)NCc1ccccc1OC	2%	-1%	-15%	34%	-17%	-12%

Screens: PubChem, National Center for Advancing Translational Sciences (NCATS)
